Holding throughout (experiment): PBM binding z-score (relative to random genomic background probes); higher = stronger binding; sequences stand for … in GC…GCGATTGACAGCGTAGAATGAAGG
Assay [1] relates to RARb homodimer (NR concentration 270 nM). The gist of the method:
(§1)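 On custom Agilent 4×180K arrays, double-stranded probes with 34-nt variable regions carried direct-repeat seeds, single-nucleotide variants, half-site ablations or random human genomic background. Ligand-free nuclear receptor dimers were applied for 1 h, and binding was read with antibodies against each partner (one per run). Binding z-scores come from regression-normalized fluorescence, with the random background probes as reference.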

In assay [2] the test system is RARg:RXRa (NR concentration 270 nM, RXRa partner concentration 90 nM). The essentials: as §1
In assay [3] the test system is RARg homodimer (NR concentration 270 nM). The essentials: as §1
Assay [4] concerns RXRa DBDmut IVT, anti-RXR (DBD mutation: RXRa K156A/R161A, NR concentration 90 nM). The gist of the method:
as §1

Assay [5] has as its system RXRa homodimer (NR concentration 180 nM). The gist of the method: as §1
The test system of assay [6] is THRa:RXRa (NR concentration 90 nM, RXRa partner concentration 90 nM). The essentials:
as §1

Assay [7] concerns THRa homodimer (NR concentration 90 nM). The gist of the method:
as §1

For assay [8], the system named is VDR homodimer (NR concentration 270 nM). The gist of the method:
as §1

Consider TCTTGTAGATCAACAGGCGGTTAAGAAAGATCGA, for which the PBM binding z-score in assay [1] was -0.586; in assay [2], 0.0814; in assay [3], -0.187; in assay [4], 0.904; in assay [5], 0.0872; in assay [6], -0.136. Further, the results for the PBM binding z-score in assay [7] and in assay [8] were -0.273 and -0.602, respectively.

For ACTATTAATTGAGACGAGGGCAACCGATAGGTTG, the PBM binding z-score was found to be 1.56 in assay [1]; 0.73 in assay [2]; 0.967 in assay [3]; 0.688 in assay [4]; 0.753 in assay [5]; 1.33 in assay [6]. For the same sequence, the PBM binding z-score in assay [7] came out at 1.03; in assay [8], 1.64.

In the case of CCTACTGAGCCATTCAGAGGTCATTGATCATATG, the PBM binding z-score stood at 4.08 in assay [1]; 3.93 in assay [2]; 2.95 in assay [3]; 1.66 in assay [4]; 4.41 in assay [5]; 3.21 in assay [6]. Also, the figures for the PBM binding z-score in assay [7] and in assay [8] were 1.58 and 3.71, respectively.

On to CCTTAAGGGTCACTCCAGGTTATAGCATCGGAGT, for which the PBM binding z-score was found to be 4.32 in assay [1]; 5.98 in assay [2]; 6.35 in assay [3]; 3.27 in assay [4]; 6.02 in assay [5]; 5.09 in assay [6]. For the same sequence, the PBM binding z-score stood at 0.592 in assay [7] and 2.55 in assay [8].

As for AGAATGAGGTTATTAAGCTCAGGGAATTGCGGTC, the PBM binding z-score in assay [1] was 0.163; in assay [2] it was 0.737; in assay [3] it was 0.334; in assay [4], 2; in assay [5] it was 1.6; in assay [6], 1.99. Also, the PBM binding z-score in assay [7] worked out at 0.104; in assay [8], 0.783.

As to AGAACGAGGGCCCGCTGAGTTGATAGCAGAGTAG, the PBM binding z-score in assay [1] is -1.16; in assay [2], -0.775; in assay [3] it was -0.722; in assay [4], -0.659; in assay [5], -0.399; in assay [6], -1.6. In addition, the PBM binding z-score was -0.89 in assay [7] and -0.586 in assay [8].

On to TCATATAGGTAAACAGGTGACAGTCCGTAAGTTA, for which the PBM binding z-score in assay [1] was 0.765; in assay [2], 0.72; in assay [3], 0.419; in assay [4] it was 1.37; in assay [5] it was 1.12; in assay [6], 0.614. The PBM binding z-score was found to be 0.354 in assay [7] and 0.168 in assay [8].

The values are drawn from the supplement of paper PMC6555819.
